NTMT1 inh: NTMT1 methyltransferase inhibition | Q9BV86 | NTMT1 MTase-Glo SAH luminescence, purified enzyme | Potency, µM (series often up to 114 µM), for the others: at the highest dose activity change, negative = inhibition, hits mostly inhibitors | actives 2.5% (n = 59,000) | AID 1645870;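 further: plate controls were DMSO vehicle for no effect and no enzyme for full effect; nearly all actives have a fitted effect of over 65% in size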
FH mod: Identification of activators of human fumarate hydratase by quantitative high-throughput screening | Fumarate hydratase, mitochondrial (Homo sapiens), P07954 | FH coupled MDH/diaphorase resazurin fluorescence, 15 min | Potency, µM (top dose mostly 79.9 µM), for the others: at the top dose activity change, negative = inhibition, most hits filed as inhibitors | actives 0.22% (n = 54,000) | AID 1347055, 2019; further: on the % scale 0 is the no-effect control and ±100 the full control effect; the screen sought activators but most active calls are inhibition curves; nearly all actives have a fitted effect of over 45% in size
Target sequence (P07954 whole entry, looked up): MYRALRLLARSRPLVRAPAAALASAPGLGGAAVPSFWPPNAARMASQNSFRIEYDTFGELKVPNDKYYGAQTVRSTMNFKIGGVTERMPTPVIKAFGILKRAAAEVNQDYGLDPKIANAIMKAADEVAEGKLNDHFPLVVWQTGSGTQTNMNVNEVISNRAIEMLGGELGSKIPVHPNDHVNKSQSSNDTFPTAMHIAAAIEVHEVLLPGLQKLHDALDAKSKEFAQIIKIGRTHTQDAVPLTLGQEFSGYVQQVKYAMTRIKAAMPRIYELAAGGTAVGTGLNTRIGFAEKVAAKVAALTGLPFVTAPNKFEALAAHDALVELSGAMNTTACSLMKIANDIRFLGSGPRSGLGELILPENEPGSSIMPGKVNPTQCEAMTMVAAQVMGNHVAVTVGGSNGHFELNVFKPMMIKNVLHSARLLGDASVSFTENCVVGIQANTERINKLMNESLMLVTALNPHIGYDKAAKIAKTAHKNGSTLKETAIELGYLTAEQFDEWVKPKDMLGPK
GALC G270D act: raises human GALC G270D mutant activity in cells; Potency, µM (doses to about 57.5 µM), most hits filed as activators; AID 1159614; actives 0.1% (n = 45,000); 145M-Twi-hGALC-G270D cells (Twitcher mouse brain line with human GALC G270D), HMU-beta-Gal fluorescence, 48 h; further: 0% is about no effect; nearly all actives have a fitted effect of over 65% in size
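Mutant human GALC (G270D), stably expressed in a Twitcher mouse brain cell line lacking endogenous GALC, is measured in live-treated cells via 6-hexadecanoylamino-4-methylumbelliferyl-β-galactoside hydrolysis (0.1 mM final, pH 5.2) with fluorescent detection.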
* = called active by the depositor; ! = repeats disagree; [ ] = dose if it differs, or a comment. Shown is part of a subset that was picked to be rich in hits. The call rests on the fitted dose curve; in most records, active means well fitted curve in the direction sought with a large enough effect; inconclusive means small, poorly fitted or top-dose-only effect, or another doubt; inactive means no such curve, though single readings can be large; an effect the other way counts as inactive or inconclusive. Potency means the concentration at half of the fitted maximal effect.

How did Cc1cc(O[C@@H](CCC(F)(F)F)c2ccc(C(=O)NCCC(=O)O)cc2)cc(C)c1-c1ccc(C(C)(C)C)cc1 do in these assays?
NTMT1 inh: 31.6µM*

What do the screens show for `Nc1ncnc2n[nH]c(Nc3ccc(F)cc3)c12`?
NTMT1 inh: 50.1µM*!; FH mod: 7.4%

What do the screens show for `NC1(c2ccc(-c3nc4ccn5c(=O)[nH]nc5c4cc3-c3ccccc3)cc2)CCC1`?
NTMT1 inh: 50.1µM*!; FH mod: 7.0%; GALC G270D act: inactive

How did O=C(CNC(=O)C1CCCCC1)OC(C(=O)c1ccccc1)c1ccccc1 (stereo unspecified) do in these assays?
NTMT1 inh: 89.1µM*

How did N#Cc1ccc(NS(=O)(=O)c2ccc(NC(=O)Cc3ccc(Cl)c(Cl)c3)cc2)cc1 do in these assays?
NTMT1 inh: 4.0%

How did CC(C)[N+](C)(C)CC(O)COc1cccc2ccccc12 (stereo unspecified) do in these assays?
NTMT1 inh: 8.91µM*; FH mod: -1.1%[53.3 µM]; GALC G270D act: inactive

Results for C=C1C(=O)O[C@H]2CC(=C)[C@H]3CC[C@@](C)(O)[C@@H]3CC12 (stereo partly specified) ?
NTMT1 inh: 11.5%[57.5 µM]; FH mod: -24.3%

What do the screens show for `CN[C@@H]1[C@@H](O)[C@@H](O[C@@H]2[C@@H](O)[C@H](O[C@H]3O[C@H](CN)[C@@H](O)[C@H](O)[C@H]3O)[C@@H](N)C[C@H]2NC(=O)[C@@H](O)CN)OC[C@]1(C)O`?
NTMT1 inh: 3.9%[57.5 µM]; FH mod: 6.0%

What do the screens show for `Cc1cc(CS(=O)(=O)c2ccccc2)cc(OCc2ccc(CN3CCCC3CO)cc2)c1` (stereo unspecified)?
NTMT1 inh: -13.6%[57.5 µM]; FH mod: 8.3%

How did O=C1NC(=O)/C(=C/c2ccc(-c3ccc(F)cc3)o2)S1 do in these assays?
NTMT1 inh: inconclusive; FH mod: -0.1%

Results for CN(C)Cc1ccc(S(=O)(=O)n2ccc(/C=C/C(=O)NO)c2)cc1 ?
NTMT1 inh: -3.4%

Results for CCOC(=O)c1nn(-c2ccccc2)c(=O)c2c(N)sc(C)c12 ?
NTMT1 inh: -4.2%

What do the screens show for `Cc1ncc(NC(=O)c2cccc(C(F)(F)F)c2)cc1-c1cnc(OC2CCOCC2)c(N2CCOCC2)c1`?
NTMT1 inh: -2.7%

Results for Cn1cc(-c2cnn3c(N)c(Br)c([C@@H]4CCCNC4)nc23)cn1 ?
NTMT1 inh: 35.5µM*!; FH mod: -0.3%

How did NC1CCCN(c2c(/C=C3\SC(=O)NC3=O)cccc2-c2ccccc2)C1 (stereo unspecified) do in these assays?
NTMT1 inh: inconclusive; FH mod: -14.5%

How did CC(C)C(C(=O)N1CCCC1C(=O)O)N(C)C(=O)C(O)Cc1ccccc1 (stereo unspecified) do in these assays?
NTMT1 inh: -4.3%[29.8 µM]; FH mod: -3.9%[53.3 µM]

How did C=CC(=O)Nc1cccc(Sc2nc(Nc3ccc(N4CCN(C)CC4)cc3)ncc2Cl)c1 do in these assays?
NTMT1 inh: inconclusive; FH mod: -0.9%

How did CCOc1ccc2nc3cc(N)ccc3c(N)c2c1 do in these assays?
NTMT1 inh: 20µM*; FH mod: -9.7%[53.3 µM]; GALC G270D act: inactive

Results for C=CC(=O)Nc1ccc2ncnc(Nc3cccc(Br)c3)c2c1 ?
NTMT1 inh: inconclusive; FH mod: 0.1%

Results for CCOC(=O)c1cccc(NC(=O)CC(c2cc(OC)c(OC)c(OC)c2)N2Cc3ccccc3C2=O)c1 (stereo unspecified) ?
NTMT1 inh: 89.1µM*; FH mod: -12.6%; GALC G270D act: inactive

What do the screens show for `CCN(CC)S(=O)(=O)c1ccc2c(c1)c(=O)c(C(=O)NCc1ccccc1)cn2C`?
NTMT1 inh: 6.1%; FH mod: -3.8%; GALC G270D act: inactive

What do the screens show for `Cc1ccc(-c2cc(C(=O)Nc3ccc(C#N)cc3)c3ccccc3n2)cc1C`?
NTMT1 inh: 12.2%

How did Cn1nc(-c2ccc(C(=O)Nc3cccc(C(F)(F)F)c3)cc2)c2ccccc2c1=O do in these assays?
NTMT1 inh: 12.6%; FH mod: -3.0%; GALC G270D act: inactive

How did CCOc1cccc(C(=O)Nc2nc3c(s2)CC(C(C)(C)C)CC3)c1 (stereo unspecified) do in these assays?
NTMT1 inh: inconclusive; FH mod: -40.0%; GALC G270D act: inactive

How did Clc1ccc2c(c1)NC(c1ccncc1)=NC(c1cccs1)=N2 do in these assays?
NTMT1 inh: inconclusive; FH mod: -9.0%; GALC G270D act: inactive

What do the screens show for `O=C(Nc1ccc(F)c(C(F)(F)F)c1)Nc1nc(-c2ccncc2)cs1`?
NTMT1 inh: 4.3%[57.5 µM]

How did COc1ccc(C2(O)CCC(N3CC[C@@H](NC(=O)CNC(=O)c4cccc(C(F)(F)F)c4)C3)CC2)cn1 (stereo partly specified) do in these assays?
NTMT1 inh: -2.6%[57.5 µM]; FH mod: -11.0%

How did CCc1ccc(C2CC(=O)Nc3cc4c(cc32)OCO4)cc1 (stereo unspecified) do in these assays?
NTMT1 inh: 89.1µM*; FH mod: -5.6%; GALC G270D act: inactive

What do the screens show for `COCCN1CCC(C(=O)NO)(S(=O)(=O)c2ccc(Oc3ccc(OC(F)(F)F)cc3)cc2)CC1`?
NTMT1 inh: -1.0%[57.5 µM]; FH mod: 8.5%

What do the screens show for `Cc1cc(Cl)ccc1NC(=O)Cn1nc(C)c2c(C)n(-c3ccccc3)nc2c1=O`?
NTMT1 inh: 50.1µM*; FH mod: -7.4%; GALC G270D act: inactive

How did O=c1c(-c2ccc(O)cc2)coc2cc(OC3O[C@H](CO)[C@H](O)[C@H](O)[C@H]3O)cc(O)c12 (stereo partly specified) do in these assays?
NTMT1 inh: 24.1µM*; FH mod: inconclusive

What do the screens show for `C=CC(=O)Nc1cc2c(Nc3ccc(F)c(Cl)c3)ncnc2cc1OCCCN1CCOCC1`?
NTMT1 inh: 11.2µM*!; FH mod: -25.7%; GALC G270D act: inactive

Results for COc1cc(N2CCOCC2)ccc1Nc1ncc(F)c(Nc2ccccc2NS(C)(=O)=O)n1 ?
NTMT1 inh: 8.7%[57.5 µM]; FH mod: -1.3%

How did Cc1ccc(OCCn2c(CCNC(=O)C(C)(C)C)nc3ccccc32)cc1 do in these assays?
NTMT1 inh: -1.5%[57.5 µM]

What do the screens show for `CCOC(=O)Nc1ccc(NCc2ccc(F)cc2)nc1N`?
NTMT1 inh: inconclusive; FH mod: 12.6µM*!; GALC G270D act: inactive

How did CCCOc1ccccc1C(=O)Nc1nc2c(s1)CCCC2 do in these assays?
NTMT1 inh: 79.4µM*; FH mod: -14.7%; GALC G270D act: inactive

How did O=C(Nc1ccc2c(c1)CCN(Cc1ncn[nH]1)C2)c1ccccc1-c1ccc(C(F)(F)F)cc1 do in these assays?
NTMT1 inh: 28.0%[57.5 µM]; FH mod: 13.3%

What do the screens show for `CN1CCN(c2nn3c(=O)c4ccccc4nc3s2)CC1`?
NTMT1 inh: -19.1%

How did CCc1ccc(NC(=O)c2ccc(F)c(S(=O)(=O)N(C)C3CCCCC3)c2)cc1 do in these assays?
NTMT1 inh: -6.6%; FH mod: -18.8%; GALC G270D act: inactive

Screening data: PubChem BioAssay, National Center for Advancing Translational Sciences (NCATS)
